# Screening results (PubChem BioAssay)
# Hits are enriched below; roughly 3.4% of the tested compounds scored in any of these assays.
# PGC1a acetyl inh – inhibitors of PGC1a acetylation signal, primary screen, cell-based, U2OS, AlphaScreen, inhibitor mode. AlphaScreen anti-acetyl-lysine; with virally co-expressed GCN5 acetyltransferase. hit rate 0.17% among 350,000. inhibition, % at 15.6 µM;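 active = every replicate shows inhibition of at least 40%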;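 also: 0% = neutral control wells and 100% = positive control wells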
# EWS-Fli block – EWS/Fli-driven NR0B1 reporter inhibitors, primary screen, A673 cells, NR0B1 luciferase, luminescence, MLPCN library. viability-normalised. inhibition, % at 12.6 µM. hit rate 0.67% among 350,000;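 active = mean inhibition of at least 50% after viability correction, with every replicate also passing that limit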;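 also: firefly luciferase signal divided by Alamar Blue viability fluorescence both relative to DMSO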
# LGR2 antag – inhibitors of bursicon-induced LGR2 CRE-luciferase signal, primary screen, cell-based, HEK293, CRE-luciferase reporter, bursicon stimulation | Drosophila bursicon receptor LGR2 (rickets) | bursicon-stimulated, 4 h | inhibition, % at 9.99 µM | hit rate 0.35% among 380,000;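 active = drop in luminescence signal, shown as inhibition above about 50% in the replicate tests, limit read from the data, passing the limit was not always enough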;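 also: agonist challenge used bursicon conditioned medium at about half maximal strength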
# PAX8 reporter – inhibitors of PAX8-driven TPO luciferase reporter, primary screen, RMG-I cells, single concentration; SteadyGlo, 24 h; inhibition, % at 12.6 µM; hit rate 1.2% among 360,000;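 active = mean replicate inhibition at least 60% with every replicate also reaching 60%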;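 also: luciferase light reporting Pax8 driven TPO promoter activity; plate controls were median of neutral control wells for no effect and mitoxantrone controls for full effect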
# SIRT5 block – SIRT5 desuccinylase inhibitors, primary screen, biochemical, fluorescence imaging, single point, set 5. NAD-dependent protein deacylase sirtuin-5, mitochondrial (Homo sapiens), Q9NXA8. Purified SirT5, succinyl-peptide AMC, trypsin-coupled fluorescence. inhibition, % at 15 µM. hit rate 1.1% among 330,000; in the data active = inhibition above about 15%
# Target sequence (Q9NXA8 whole entry, looked up): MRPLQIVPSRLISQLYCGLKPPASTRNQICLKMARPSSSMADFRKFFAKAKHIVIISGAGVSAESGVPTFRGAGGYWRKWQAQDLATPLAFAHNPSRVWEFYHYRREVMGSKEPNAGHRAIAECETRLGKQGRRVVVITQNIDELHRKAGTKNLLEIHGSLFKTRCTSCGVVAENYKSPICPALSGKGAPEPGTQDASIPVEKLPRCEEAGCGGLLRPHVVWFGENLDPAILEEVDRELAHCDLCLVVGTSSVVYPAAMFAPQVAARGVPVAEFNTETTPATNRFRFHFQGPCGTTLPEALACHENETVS
# Ecoli rRNA inh – reduced GFP signal of wild-type E. coli, primary screen, bacterial rRNA inhibitor project, GFP/RFP fluorescence, OD600, single point. E. coli WT GFP vs humanized-ribosome RFP mutants, 24 h; active compounds read low; DMSO median 0, no signal -100. GFP signal change (wild-type ribosome), % (test concentration not listed). hit rate 1.6% among 350,000. AID 720706, 2013;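 active = significant combined selectivity score with lowered wild-type GFP, culture density cut under 30%, mutant RFP and density less affected; inactive = any of these conditions unmet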
# * = called active by the depositor; · = no result given.
SMILES,PGC1a acetyl inh,EWS-Fli block,LGR2 antag,PAX8 reporter,SIRT5 block,Ecoli rRNA inh
CCCCCn1c(CCNC(=O)c2cccs2)nc2ccccc21,-1,10,2,·,1,-30*
C[C@H]1CN([C@@H](C)CO)C(=O)c2cc(C#CC(C)(C)O)cnc2O[C@@H]1CN(C)Cc1cccc(F)c1,-6,1,-7,0,·,-3
C[C@H]1CN([C@@H](C)CO)S(=O)(=O)c2ccc(C#Cc3ccccc3F)cc2O[C@@H]1CN(C)C(=O)Cc1ccccc1,5,26,17,59,1,-1
CCC1CCCCN1S(=O)(=O)c1ccc(NC(=O)C2CCN(C(=O)c3ccco3)CC2)cc1 (stereo not drawn),-7,4,-7,64*,0,5
C[C@@H]1CCCCO[C@H](CN(C)Cc2ccc3c(c2)OCO3)[C@@H](C)CN([C@H](C)CO)C(=O)c2cc(NS(=O)(=O)c3cccs3)ccc2O1,0,-5,-7,-12,·,1
C[C@H]1COc2cc(NCCO)ccc2S(=O)(=O)N1,·,-4,-5,-1,19*,3
CO[C@@H](CN(C)Cc1ccc2c(c1)OCO2)[C@@H](C)CN(C(=O)Nc1ccc(F)cc1)[C@H](C)CO,-1,-4,-11,·,21*,-1
O=C(N/N=C/c1ccccn1)c1cc(-c2ccc(Cl)cc2)nc2ccccc12,·,7,-11,11,1,7
Cc1ccc(S(=O)(=O)N(C)C[C@H]2Oc3ccc(NC(=O)Nc4ccc(C(F)(F)F)cc4)cc3CC(=O)N([C@H](C)CO)C[C@@H]2C)cc1,-2,-4,10,82*,0,0
O=C(NC1=C(Nc2ccc(Cl)cc2)C(=O)c2ccccc2C1=O)c1ccccc1,·,-8,·,47,0,·
CC(C)CC#Cc1ccc([C@@H]2[C@@H](CO)N3C(=O)CN(C(=O)c4ccccn4)C[C@H]23)cc1,-2,-3,-24,·,33*,7
C[n+]1c(/C=C/c2ccc(O)cc2)ccc2ccccc21,1,-68,-39,-83,3,-11
COc1ccccc1NC(=O)N[C@H]1CC[C@@H](CCNC(=O)c2ccc3c(c2)OCO3)O[C@@H]1CO,-5,-5,3,6,2,-3
O=C(c1ccncc1)N1CC(=O)N2[C@H](CO)[C@@H](c3ccc(C#CCC4CCCC4)cc3)[C@H]2C1,·,·,·,·,·,-52
CCN(CC)c1ccc(/C=N/NC(=O)c2cccc(S(=O)(=O)Nc3ccccc3OC)c2)c(O)c1,·,1,36,74*,7,3
c1ccc(/N=C2\N=C(Nc3ccccn3)c3ccccc32)nc1,-10,25,1,79*,-3,8
O=C(NCCO)c1cc2c([nH]c3ccccc32)c(-c2ccccc2)n1,-5,0,-24,28,-8,-28*
O=C(N/N=C/c1cccc([N+](=O)[O-])c1O)C(O)(c1ccccc1)c1ccccc1,·,1,10,-3,2,-18*
COc1ccccc1CNC(=O)CCCc1cn(C)c2ccccc12,-3,-4,15,11,-3,-25
COc1cc(C)ccc1OCc1cc(C(=O)N2CCCCCC2)no1,4,·,-29,-48,-2,-26*
Cc1cc2c([nH]c3ccccc32)c(C)n1,-9,4,-7,-8,-35,-37
O=C(O)c1ccccc1C(=O)NCc1c(Cl)cccc1Sc1ccc(Cl)cc1,-17,3,-3,8,-3,-29*
CC(C)(O)C(O)COc1c2ccoc2cc2oc(=O)ccc12 (stereo not drawn),-4,3,-23,·,0,2
CCCc1cc(C(=O)Nc2cc(OC)ccc2OC)cs1,·,-21,-11,-3,-1,-32*
C=CCc1c(C)nc2c(C)cccc2c1SC(=N)N,-11,11,1,-14,-2,-22*
SMILES,PGC1a acetyl inh,EWS-Fli block,LGR2 antag,PAX8 reporter,SIRT5 block,Ecoli rRNA inh
O=C1NC(=O)C(=Cc2ccccc2)N1,3,-9,-13,3,·,2
C[C@H](CO)N1C[C@H](C)[C@@H](CN(C)C(=O)CC2CC2)Oc2cc(C#CC3CC3)ccc2S1(=O)=O,-5,-8,2,·,2,-5
CC[n+]1ccc(/C=C2\Sc3ccccc3N2CCCS(=O)(=O)[O-])c2ccccc21,6,-3,15,13,-1,21
C[C@H](CO)N1C[C@H](C)[C@H](CN(C)S(=O)(=O)c2ccc(F)cc2)Oc2cc(C3=CCCCC3)ccc2S1(=O)=O,-19,20,23,·,32*,5
CC(=O)NC1=NC(=O)/C(=C/c2cc(C)n(-c3cccc(C(=O)O)c3)c2C)S1,7,10,-16,-2,20*,-1
CCOc1ccc(-n2c(-c3ccccc3)c[n+]3c2CCCCC3)cc1,·,31,6,86*,0,-43*
CC1(C(=O)NCC2CCOCC2)Cc2c(-c3cccc(C(F)(F)F)c3)ccnc2O1 (stereo not drawn),-3,52*,6,22,·,-17
Cc1ccc(S(=O)(=O)NC(=O)Nc2ccc(Cl)cn2)cc1,3,5,5,·,-1,10
Cc1ccc(S(=O)(=O)N(C)C[C@@H]2Oc3ncc(C#Cc4ccc(C(F)(F)F)cc4)cc3C(=O)N([C@H](C)CO)C[C@@H]2C)cc1,-7,10,10,·,25*,0
CCCCOc1cc(NCc2ccccc2)c2ncn(C(C)C)c2c1,·,11,68*,19,·,2
CCN1C(=O)C(=Cc2cccc(OC)c2Oc2ccc([N+](=O)[O-])cc2[N+](=O)[O-])SC1=S,1,58*,8,38,-8,4
COc1cc(OC)c2c(-c3cccc(-c4ccc(OC)c(OC)c4)c3)cc(=O)oc2c1,-3,53*,-18,-9,1,11
CO[C@H]1CN(C)C(=O)c2ccc(NC(=O)Nc3cccc(Cl)c3)cc2OC[C@H](C)NC[C@@H]1C,2,8,-6,15,3,-4
COc1ccc(OC)c(S(=O)(=O)NCCc2ccccc2)c1,·,-10,-9,·,15*,-3
